Out of some 55,000 sequences screened, about 2,800 (5.1%) were called active. No stated cut-off is given here; in the data, active = GI50 up to about 1.1 µM and inactive = higher. A selection follows. Entries with a potency or affinity are not part of this list.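 Following 48 hours of exposure in 96-well plates, responses at five concentrations were used to interpolate endpoints linearly. Here, GI50 denotes the concentration required for 50% inhibition of growth.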
Each substance was assayed on SK-MEL-2 (assay: NCI tumour cell line growth inhibition, 48 h).

Substance | GI50
[Bis(aminomethyl)pentamethylenesilane]tetrachloropaltinum(IV), CHEMBL2146204 | 5.71 µM
[Bis(aminomethyl)dimethylsilane]tetrachloroplatinum(IV), CHEMBL2146190 | 19.1 µM
[Bis(aminomethyl)tetramethylenesilane]dichloropaltinum(II), CHEMBL2146205 | 30.9 µM
[Bis(aminomethyl)dimethylsilane]dichloroplatinum (II), CHEMBL2146201 | 65.5 µM
[Bis(aminomethyl)ethylmethylsilane]tetrachloroplatinum(IV), CHEMBL2146192 | 5.5 µM
CISPLATIN, CHEMBL11359 | 5.07 µM
mu-(1,7-nanodiamine-N,N')bis-(cis-aminedichloroplatimum (II)), CHEMBL2146215 | 38.9 µM
[Bis(aminomethyl)tetramethylenesilane]tetrachloropaltinum(IV), CHEMBL2146189 | 6.64 µM
[Bis(aminomethyl)diethylsilane]tetrachloroplatinum(IV), CHEMBL2146203 | 3.1 µM
[Bis(aminomethyl)pentamethylenesilane]dichloropaltinum(II), CHEMBL2146202 | 7.57 µM
cis-Bis[[(trimethylsilyl)methyl]amino]tetrachloroplatinum(IV), CHEMBL2146191 | 2.88 µM
